Source: PubChem BioAssay
ELG1 DNA repair: inhibitors of ELG1-dependent DNA repair in HEK293T cells | HEK293T ELG1-luciferase reporter, luminescence, 16 h; DNA damage induced by 5-fluorouridine | Potency, µM (titrated, usually from 46.1 µM), usual class: inhibitors | hit rate 2.3% among 330,000 | AID 504467; further: nearly all actives have a fitted effect of over 55% in size
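Overnight (16 hr) co-exposure of 2,000 cells/well to 5-fluorouridine and compound at 37 °C preceded detection. Luciferase was quantified via ONE-Glo luminescence; loss of signal denotes inhibition.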
Gal4-VP16 FLuc: inhibits Gal4-VP16 luciferase reporter, ROR gamma counter-screen | Drosophila S2 Gal4-VP16 UAS-luciferase, luminescence, 20 h | Potency, µM (top dose mostly 53.6 µM), actives largely listed as inhibitors | hit rate 3.5% among 310,000 | AID 2546;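 further: Gal4-VP16 expression switched on by copper sulfate through the metallothionein promoter; nearly all actives have a fitted effect of over 50% in size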
DT40 TDP1 no CPT: qHTS for Inhibitors of human tyrosyl-DNA phosphodiesterase 1 (TDP1): qHTS in cells in absence of CPT | DT40 Tdp1-/- hTDP1 cells, no CPT, ATP luminescence, 48 h | Potency, µM (titrated, usually from 46.2 µM), usual class: inhibitors | hit rate 15% among 420,000 | AID 686978, 2013; further: nearly all actives have a fitted effect of over 55% in size
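DT40 Tdp1-/-;hTDP1 cells, no CPT (DMSO vehicle only), 400 cells/well; compounds pin-transferred; ≥48 hr, 37 °C; CellTiter-Glo 30 min RT dark, luminescence read.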
TDP1 cell CPT: DT40-hTDP1 cell growth loss with CPT; chicken DT40 Tdp1-/-;hTDP1 cells + 20 nM CPT, ATP luminescence, 48 h; Potency, µM (highest dose often 46.2 µM), actives largely listed as inhibitors; hit rate 12% among 420,000; AID 686979; further: nearly all actives have a fitted effect of over 55% in size
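Chicken DT40 Tdp1-/- cells stably complemented with human TDP1 were seeded at 400 cells/well in medium containing 20 nM camptothecin, exposed to pin-transferred compounds, and grown at 37 °C for at least 48 hr. Viability was read as ATP luminescence.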
RORg inh: blocks mouse ROR gamma transcriptional activity; P51450; Drosophila S2 Gal4-RORgamma UAS-luciferase reporter, 20 h; Potency, µM (series often up to 53.6 µM), hits mostly inhibitors; hit rate 5.4% among 310,000; AID 2551; further: nearly all actives have a fitted effect of over 60% in size
Target sequence (P51450 whole entry, looked up, the tested form may be a part): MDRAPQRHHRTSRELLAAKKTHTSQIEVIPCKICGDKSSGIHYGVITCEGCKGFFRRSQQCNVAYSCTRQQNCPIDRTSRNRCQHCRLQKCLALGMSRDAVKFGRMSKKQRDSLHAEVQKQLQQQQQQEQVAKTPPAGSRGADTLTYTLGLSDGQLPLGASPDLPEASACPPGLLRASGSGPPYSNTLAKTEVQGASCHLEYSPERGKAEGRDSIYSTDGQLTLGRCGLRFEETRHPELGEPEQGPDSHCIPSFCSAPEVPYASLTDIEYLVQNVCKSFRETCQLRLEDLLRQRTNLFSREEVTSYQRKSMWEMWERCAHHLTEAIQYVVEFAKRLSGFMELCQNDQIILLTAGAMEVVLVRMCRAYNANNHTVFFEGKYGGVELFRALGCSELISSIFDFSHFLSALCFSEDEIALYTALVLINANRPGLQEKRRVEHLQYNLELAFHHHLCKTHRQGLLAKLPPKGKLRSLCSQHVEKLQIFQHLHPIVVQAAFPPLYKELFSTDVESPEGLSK
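A Gal4/UAS one-hybrid system in insect cells: metallothionein-promoter Gal4–ROR gamma fusion plus Photinus luciferase reporter. Copper sulfate 700 uM final, 20 hr ambient incubation, luminescent detection after 10 min with reagent.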
12-LOX inh: ALOX12 (human) lipoxygenase inhibition | P18054 | purified 12hLO, xylenol orange hydroperoxide absorbance | Potency, µM (top dose mostly 108 µM), actives largely listed as inhibitors | hit rate 1.1% among 580,000
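Purified human 12hLO (150 nM final) in 25 mM Hepes, 0.01% Triton X-100, pH 7.0 was preincubated 15 min at room temperature with compound. Then 40 uM arachidonic acid was added, 30 min. Hydroperoxide was read by Fe-XO absorbance ratio 573/405 nm.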
Large screens that a line does not name were inactive. Sampled rows, rich in hits. Any-hit rate of the full collection: about 15%. The call rests on the fitted dose curve; in most records, active means well fitted curve in the direction sought with a large enough effect; inconclusive means small, poorly fitted or top-dose-only effect, or another doubt; inactive means no such curve, though single readings can be large; an effect the other way counts as inactive or inconclusive.

Cc1cc(C)c2oc(-c3ccc(C)c(NC(=S)NC(=O)/C=C/c4ccco4)c3)nc2c1	Gal4-VP16 FLuc 1.4µM, DT40 TDP1 no CPT inconclusive, TDP1 cell CPT inconclusive, RORg inh 0.25µM, 12-LOX inh inconclusive
COC(=O)Cc1cc(=O)n2[nH]c(C)c(-c3ccccc3)c2n1	Gal4-VP16 FLuc 4µM, RORg inh 3.5µM
Nc1ccc([N+](=O)[O-])cc1NS(=O)(=O)c1ccc2ccccc2c1	none (no result: ELG1 DNA repair, Gal4-VP16 FLuc, DT40 TDP1 no CPT, TDP1 cell CPT, RORg inh)
COC(=O)C1=C(COc2ccc(C=O)cc2OC)NC(=O)NC1c1cc(C)ccc1C (stereo not given)	Gal4-VP16 FLuc inconclusive, DT40 TDP1 no CPT 14.6µM, TDP1 cell CPT inconclusive
COc1ccc(CNC(=O)c2cc3cc4ccc(C)cc4nc3o2)cc1	DT40 TDP1 no CPT 23.1µM, TDP1 cell CPT inconclusive (no result: ELG1 DNA repair, Gal4-VP16 FLuc, RORg inh)
Cc1cc(/C=N\NC(=O)COc2cccc3cccnc23)c(C)n1-c1ccc(Br)cc1	TDP1 cell CPT inconclusive
COc1ccc(S(=O)(=O)N(C)CC(=O)Nc2cccc(C(C)=O)c2)cc1Cl	ELG1 DNA repair inconclusive, DT40 TDP1 no CPT 13µM, TDP1 cell CPT 13µM
CN(CC(=O)Nc1c(Cl)cccc1Cl)C(=O)CNC(=O)c1cccs1	none (no result: ELG1 DNA repair, Gal4-VP16 FLuc, DT40 TDP1 no CPT, TDP1 cell CPT, RORg inh)
O=C(N/N=C\c1ccccn1)c1cccc(C(=O)N/N=C\c2ccccn2)n1	DT40 TDP1 no CPT inconclusive (no result: ELG1 DNA repair, Gal4-VP16 FLuc, RORg inh)
CC(C)C[C@@H](CO)N1CCN(C)CCC1=O	none
CCN(CC)C(=O)C1CCCN(c2ncnc3c2cnn3-c2ccc(Cl)cc2)C1 (stereo not given)	ELG1 DNA repair inconclusive, DT40 TDP1 no CPT 18µM, TDP1 cell CPT inconclusive
CCCCc1ccc(S(=O)(=O)NCCCN2CCCC2=O)cc1	DT40 TDP1 no CPT 13µM, TDP1 cell CPT inconclusive (no result: Gal4-VP16 FLuc, RORg inh)
N#CC(Cc1cccs1)c1nc2ccccc2[nH]1 (stereo not given)	none (no result: ELG1 DNA repair, Gal4-VP16 FLuc, RORg inh)
CCNC(=O)[C@@H]1C[C@H](NC(C)=O)CN1Cc1ccc(OC2CCCC2)cc1	none (no result: ELG1 DNA repair, Gal4-VP16 FLuc, DT40 TDP1 no CPT, TDP1 cell CPT, RORg inh)
COCCN1CC(CO)C2(CCN(Cc3cccc(Cl)c3)CC2)C1 (stereo not given)	none (no result: ELG1 DNA repair, Gal4-VP16 FLuc, DT40 TDP1 no CPT, TDP1 cell CPT, RORg inh)
CCNc1nccc(N2CCC(CC(=O)NCCCOC)CC2)n1	none (no result: ELG1 DNA repair, Gal4-VP16 FLuc, DT40 TDP1 no CPT, TDP1 cell CPT, RORg inh)
COCCC(=O)N[C@H]1CC[C@]2(C)CCC([C@H](C)C(=O)N(C)Cc3ccccc3)[C@H](O)[C@H]2[C@@H]1C (stereo not given in full)	none (no result: ELG1 DNA repair, Gal4-VP16 FLuc, DT40 TDP1 no CPT, TDP1 cell CPT, RORg inh)
Cc1noc(C)c1Cc1ccc(C(=O)NC2CCc3nnc(C)n3CC2)o1 (stereo not given)	none (no result: ELG1 DNA repair, Gal4-VP16 FLuc, DT40 TDP1 no CPT, TDP1 cell CPT, RORg inh)
COc1ccc(NC(=O)CSc2nc3ccccc3nc2Cc2ccc(C)cc2)cc1Cl	DT40 TDP1 no CPT inconclusive, TDP1 cell CPT 13µM (no result: ELG1 DNA repair, Gal4-VP16 FLuc, RORg inh)
Cc1nn(-c2ccccc2)c2c1N(CC(=O)N1CCN(c3cccc(Cl)c3)CC1)C(=O)CS2	DT40 TDP1 no CPT 21µM, TDP1 cell CPT inconclusive (no result: ELG1 DNA repair, Gal4-VP16 FLuc, RORg inh)
CCOC(=O)c1ccccc1NC(=O)CSc1ncc(C(=O)OCC)c(N)n1	ELG1 DNA repair inconclusive, DT40 TDP1 no CPT inconclusive, TDP1 cell CPT inconclusive, 12-LOX inh inconclusive
c1cncc(C(c2nnnn2C2CCCCC2)N2CCCCC2)c1 (stereo not given)	none
O=C(NCc1cccc(F)c1)c1cccc(NC(=O)c2nsc3ccccc23)c1	DT40 TDP1 no CPT 23µM, TDP1 cell CPT 23µM (no result: ELG1 DNA repair, Gal4-VP16 FLuc, RORg inh)
COc1ccc(Cc2c(C3CCCCC3)nc3c4ccccc4ccn23)c(C)c1	DT40 TDP1 no CPT inconclusive, TDP1 cell CPT inconclusive (no result: ELG1 DNA repair, Gal4-VP16 FLuc, RORg inh)
Clc1cccc(COc2cccc(-n3cnnn3)c2)c1	none (no result: ELG1 DNA repair, Gal4-VP16 FLuc, DT40 TDP1 no CPT, TDP1 cell CPT, RORg inh)
CCC(=O)N1c2ccccc2CC1C(=O)NCCCN1CCN(c2cc(C)ccc2C)CC1 (stereo not given)	DT40 TDP1 no CPT inconclusive, TDP1 cell CPT 21µM (no result: ELG1 DNA repair, Gal4-VP16 FLuc, RORg inh)
c1cc(-c2n[nH]c(C3CCCCN3)n2)ccn1 (stereo not given)	none (no result: ELG1 DNA repair, Gal4-VP16 FLuc, DT40 TDP1 no CPT, TDP1 cell CPT, RORg inh)
CCC(CC)C(=O)Nc1nnc(SCC(=O)N2CCN(c3ccccc3OC)CC2)s1	ELG1 DNA repair inconclusive, DT40 TDP1 no CPT 21µM, TDP1 cell CPT 21µM
COc1ccccc1N1CCN(C(=O)CSc2ncccc2-c2nc3ccccc3[nH]2)CC1	ELG1 DNA repair inconclusive, DT40 TDP1 no CPT inconclusive, TDP1 cell CPT 15µM
COc1cc(CNc2ccc(CNc3ncn[nH]3)cc2)ccc1OCC(=O)NC(C)(C)C	ELG1 DNA repair inconclusive, DT40 TDP1 no CPT 16µM, TDP1 cell CPT inconclusive
C[C@H](C(=O)NCCN1CCOCC1)C1CC[C@@]2(C)Cc3sc(CSc4ccccc4)nc3[C@@H](C)[C@@H]2[C@H]1O (stereo not given in full)	none (no result: ELG1 DNA repair, Gal4-VP16 FLuc, DT40 TDP1 no CPT, TDP1 cell CPT, RORg inh)
CCNc1ncc2nc(-c3ccc(Cl)cc3)c(=O)n(-c3ccc(OC)cc3)c2n1	DT40 TDP1 no CPT 13µM, TDP1 cell CPT inconclusive, RORg inh inconclusive (no result: ELG1 DNA repair)
CCCCN1C(=O)c2[nH]nc(-c3ccccc3O)c2C1c1ccc(C(C)(C)C)cc1 (stereo not given)	DT40 TDP1 no CPT 13µM, TDP1 cell CPT 20.6µM (no result: ELG1 DNA repair, Gal4-VP16 FLuc, RORg inh)
CCCc1nc2n(n1)C1(CCCCC1)[C@@H]1CCCC[C@@H]1N2C(=O)CC	none (no result: ELG1 DNA repair, Gal4-VP16 FLuc, DT40 TDP1 no CPT, TDP1 cell CPT, RORg inh)
c1ccc(Oc2cccc(-c3nc4ccccc4s3)c2)cc1	none (no result: ELG1 DNA repair, Gal4-VP16 FLuc, DT40 TDP1 no CPT, TDP1 cell CPT, RORg inh)
